Inconclusive results are not listed. Calls of active or inactive are those of the source.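 Rule for the calls, unless noted: active = normalized viability below 100% at a tested concentration; inactive = the rest.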
How the values were obtained:
[1] = growth inhibition of DIPG glioma cells, dose response, cell-based, SU-DIPG-XVII, MIPE5.0, CellTiter-Glo, qHTS (AID 1347060; cut-off not given, nearly all actives have AC50 up to about 26 µM;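 for AC50: cells exposed to compound for 48 hours before viability readout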); details: SU-DIPG-XVII viability, CellTiter-Glo ATP luminescence
[2] = growth inhibition of DIPG glioma cells, dose response, cell-based, SU-DIPG-XIII, MIPE5.0, CellTiter-Glo, qHTS (AID 1347064; cut-off not given, nearly all actives have AC50 up to about 23 µM;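 for AC50: cells exposed to compound for 48 hours before the viability read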); details: SU-DIPG-XIII viability, CellTiter-Glo ATP luminescence
[3] = viability loss in pontine glioma line – cell-based, SU-DIPG-XXV, MIPE5.0, CellTiter-Glo, qHTS, dose response (AID 1347065; cut-off not given, nearly all actives have AC50 up to about 26 µM;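 note: cells exposed to compound for 48 hours before ATP readout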); details: CellTiter-Glo ATP luminescence
[4] = JHH-DIPG-1 glioma cell viability, MIPE5.0 library, CellTiter-Glo luminescence, qHTS (AID 1347067; cut-off not given, nearly all actives have AC50 up to about 26 µM;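 note: cells exposed to compound for 48 hours before readout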); details: JHH-DIPG-1 glioma viability, CellTiter-Glo ATP luminescence
[5] = SU-DIPG-XXV glioma cell viability, MIPE5.0 library, qHTS (AID 1347068; cut-off not given, nearly all actives have IC50 up to about 30 µM;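 for IC50: cells exposed to compound for 48 hours before viability readout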)
[6] = sensitizers of A549 cells to miR-34 induction, primary screen, imaging, A549 dox-inducible miR-34, nuclei and caspase counts (AID 1347080;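 active = compounds whose cell count with miR-34 switched on is under 0.7 times the count with it off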); details: A549 miR-34 inducible, Hoechst nuclei count, 48 h
[7] = survival rescue of mitochondrial mutant cells in low glucose, primary screen, MELAS cybrids, Rieske KO mouse fibroblasts, CellTiter-Glo (AID 1508586;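 active = mean z-score across replicates of 1.96 or higher in either the MELAS or the Rieske mutant cell line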;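 note: z relative to plate mean and SD of compound and empty wells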)
[8] = ovarian cancer cell viability with rucaparib, profiling panel, oncology-focused library, rucaparib conditional (AID 1508598); details: patient-derived ovarian cancer cells, CellTiter-Glo viability, 144 h, stronger effect = lower value
[9] = stronger effect = lower value, cell number ratio, induced over uninduced
[10] = measured here: relative caspase fold change +Dox/-Dox
[11] = measured here: total cells with miR-34 induction, stronger effect = lower value
[12] = measured here: total cells without miR-34 induction
[13] = MELAS cybrid survival, CellTiter-Glo 48 h, stronger effect = higher value
[14] = Rieske KO mouse fibroblast survival, CellTiter-Glo 72 h

COc1cc(Nc2nc3ccccc3nc2NS(=O)(=O)c2ccc(NC(=O)c3ccc(C)c(OC)c3)cc2)cc(OC)c1
1.03: fold change [6, 10]
0.479: z-score [7, 14]
active: viability ([8]; at 0.000305 µM, OCI-C5x cells, with rucaparib 10 µM, 100% = cells with rucaparib alone) 98.9% | viability ([8]; at 0.000305 µM, OCI-P5x cells, with rucaparib 20 µM, 100% = cells with rucaparib alone) 91.1% | viability ([8]; at 0.000305 µM, OCI-P5x cells, without rucaparib) 95.8% | viability ([8]; at 0.00122 µM, OCI-P5x cells, without rucaparib) 98.9% | viability ([8]; at 1.25 µM, OCI-P5x cells, with rucaparib 20 µM, 100% = cells with rucaparib alone) 90.5% | viability ([8]; at 5 µM, OCI-P5x cells, with rucaparib 20 µM, 100% = cells with rucaparib alone) 92.1%
8180: cell count [6, 12]
inactive: outcome [1] | outcome [2] | outcome [3] | outcome [4] | outcome [5] | fold change [6, 9] 0.923 | z-score [7, 13] -0.401 | viability ([8]; at 0.000305 µM, OCI-C5x cells, without rucaparib) 109% | viability ([8]; at 0.00122 µM, OCI-C5x cells, with rucaparib 10 µM, 100% = cells with rucaparib alone) 114% | viability ([8]; at 0.00122 µM, OCI-C5x cells, without rucaparib) 112% | viability ([8]; at 0.00122 µM, OCI-P5x cells, with rucaparib 20 µM, 100% = cells with rucaparib alone) 104% | viability ([8]; at 0.00488 µM, OCI-C5x cells, with rucaparib 10 µM, 100% = cells with rucaparib alone) 110% | viability ([8]; at 0.00488 µM, OCI-C5x cells, without rucaparib) 112% | viability ([8]; at 0.00488 µM, OCI-P5x cells, with rucaparib 20 µM, 100% = cells with rucaparib alone) 103% | viability ([8]; at 0.00488 µM, OCI-P5x cells, without rucaparib) 101% | viability ([8]; at 0.0195 µM, OCI-C5x cells, with rucaparib 10 µM, 100% = cells with rucaparib alone) 106% | viability ([8]; at 0.0195 µM, OCI-C5x cells, without rucaparib) 109% | viability ([8]; at 0.0195 µM, OCI-P5x cells, with rucaparib 20 µM, 100% = cells with rucaparib alone) 101% | viability ([8]; at 0.0195 µM, OCI-P5x cells, without rucaparib) 107% | viability ([8]; at 0.0781 µM, OCI-C5x cells, with rucaparib 10 µM, 100% = cells with rucaparib alone) 118% | viability ([8]; at 0.0781 µM, OCI-C5x cells, without rucaparib) 114% | viability ([8]; at 0.0781 µM, OCI-P5x cells, with rucaparib 20 µM, 100% = cells with rucaparib alone) 109% | viability ([8]; at 0.0781 µM, OCI-P5x cells, without rucaparib) 108% | viability ([8]; at 0.313 µM, OCI-C5x cells, with rucaparib 10 µM, 100% = cells with rucaparib alone) 108% | viability ([8]; at 0.313 µM, OCI-C5x cells, without rucaparib) 116% | viability ([8]; at 0.313 µM, OCI-P5x cells, with rucaparib 20 µM, 100% = cells with rucaparib alone) 107% | viability ([8]; at 0.313 µM, OCI-P5x cells, without rucaparib) 104% | viability ([8]; at 1.25 µM, OCI-C5x cells, with rucaparib 10 µM, 100% = cells with rucaparib alone) 106% | viability ([8]; at 1.25 µM, OCI-C5x cells, without rucaparib) 120% | viability ([8]; at 1.25 µM, OCI-P5x cells, without rucaparib) 108% | viability ([8]; at 5 µM, OCI-C5x cells, with rucaparib 10 µM, 100% = cells with rucaparib alone) 111% | viability ([8]; at 5 µM, OCI-C5x cells, without rucaparib) 121% | viability ([8]; at 5 µM, OCI-P5x cells, without rucaparib) 111%
7550: cell count [6, 11]

COc1cc(N2CCC(N)CC2)ccc1Nc1ncc(Cl)c(-c2c[nH]c3ccccc23)n1
0.405: fold change [6, 10]
1920: cell count [6, 11]
-0.504: z-score [7, 14]
inactive: fold change [6, 9] 0.915 | z-score [7, 13] 0.226
2100: cell count [6, 12]
active: AC50 [1] 525 nM | AC50 [2] 263 nM | AC50 [3] 209 nM | AC50 [4] 525 nM | IC50 [5] 742 nM

— PubChem BioAssay
